# Many of the other results were omitted from the sample, so the strongest signals are more common in it than they were.
# How the values were obtained:
# Test in all cases: glycan array binding signal (z-score within array); higher = stronger binding
# Details in all cases: glycan notation: IUPAC condensed, linker removed
# Fuc(a1-2)Gal = molecular target: Fuc(a1-2)Gal
# How it was run: (§1)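 The binding signal is a Z-score computed within each array and averaged over linkers. Arrays of the same protein sequence at different concentrations or buffers were also averaged together. Data originate from 3228 arrays in the Consortium for Functional Glycomics database, kept only where the protein sequence was available.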
# [1] = molecular target: Fuc(a1-2)Gal(b1-3)GalNAc(b1-3)Gal
# How it was run: as §1
# [2] = molecular target: Fuc(a1-2)Gal(b1-3)GlcNAc(b1-3)Gal(b1-4)Glc
# How it was run: as §1
# [3] = molecular target: Fuc(a1-2)[GalNAc(a1-3)]Gal(b1-3)GlcNAc
# How it was run: as §1
# [4] = molecular target: Fuc(a1-3)[Gal(b1-4)]GlcNAc(b1-4)Gal(b1-4)[Fuc(a1-3)]GlcNAc(b1-4)Gal(b1-4)[Fuc(a1-3)]GlcNAc
# How it was run: as §1
# Fuc(a1-4)GlcNAc = molecular target: Fuc(a1-4)GlcNAc
# How it was run: as §1
# [5] = molecular target: Gal(b1-3)GalNAc(b1-3)Gal(a1-4)Gal(b1-4)Glc
# How it was run: as §1
# [6] = molecular target: Gal(b1-4)GlcNAc(b1-3)Gal(b1-4)GlcNAc
# How it was run: as §1
# [7] = molecular target: Gal(b1-4)GlcNAc(b1-3)[Gal(b1-4)GlcNAc(b1-6)]GalNAc
# How it was run: as §1
# Gal3S(b1-4)GlcNAc6S = molecular target: Gal3S(b1-4)GlcNAc6S
# How it was run: as §1
# [8] = molecular target: Neu5Ac(a2-3)Gal(b1-3)[Neu5Ac(a2-6)]GalNAc
# How it was run: as §1
# [9] = molecular target: Neu5Ac(a2-6)Gal(b1-4)GlcNAc(b1-3)Gal(b1-4)GlcNAc
# How it was run: as §1
# Neu5Ac(b1-6)GalNAc = molecular target: Neu5Ac(b1-6)GalNAc
# How it was run: as §1
# [10] = molecular target: Neu5Gc(a2-3)Gal(b1-4)[Fuc(a1-3)]GlcNAc
# How it was run: as §1
# [11] = molecular target: Fuc(a1-2)Gal6S(b1-4)GlcNAc
# How it was run: as §1
# [12] = molecular target: Fuc(a1-3)[Gal(b1-4)]GlcNAc(b1-2)Man(a1-3)[Fuc(a1-3)[Gal(b1-4)]GlcNAc(b1-2)Man(a1-6)]Man(b1-4)GlcNAc(b1-4)GlcNAc
# How it was run: as §1
# [13] = molecular target: Fuc(a1-3)[Gal(b1-4)]GlcNAc(b1-2)Man(a1-6)[Gal(b1-4)GlcNAc(b1-2)Man(a1-3)]Man(b1-4)GlcNAc(b1-4)GlcNAc
# How it was run: as §1
# [14] = molecular target: Fuc(a1-3)[GalNAc(b1-4)]GlcNAc
# How it was run: as §1
# Fuc(b1-3)GlcNAc = molecular target: Fuc(b1-3)GlcNAc
# How it was run: as §1
# Gal(a1-3)GalNAc = molecular target: Gal(a1-3)GalNAc
# How it was run: as §1
# [15] = molecular target: Gal(b1-3)GlcNAc(b1-3)Gal(b1-4)Glc
# How it was run: as §1
# [16] = molecular target: Gal(b1-3)GlcNAc(b1-3)Gal(b1-4)GlcNAc
# How it was run: as §1
# [17] = molecular target: Gal(b1-3)[Neu5Ac(a2-6)]GlcNAc(b1-6)Gal(b1-4)Glc
# How it was run: as §1
# [18] = molecular target: Gal(b1-4)GlcNAc(b1-6)GalNAc
# How it was run: as §1
# [19] = molecular target: Gal(b1-4)GlcNAc(b1-6)[Gal(b1-3)]GalNAc
# How it was run: as §1
# Gal6S(b1-4)Glc6S = molecular target: Gal6S(b1-4)Glc6S
# How it was run: as §1
# Gal6S(b1-4)GlcNAc6S = molecular target: Gal6S(b1-4)GlcNAc6S
# How it was run: as §1
# [20] = molecular target: GlcNAc(a1-6)Gal(b1-4)GlcNAc
# How it was run: as §1
# [21] = molecular target: GlcNAc(b1-3)[GlcNAc(b1-6)]GlcNAc(b1-4)GlcNAc
# How it was run: as §1
# [22] = molecular target: Man(a1-2)Man(a1-2)Man(a1-3)[Man(a1-2)Man(a1-3)[Man(a1-2)Man(a1-6)]Man(a1-6)]Man(b1-4)GlcNAc(b1-4)GlcNAc
# How it was run: as §1
# [23] = molecular target: Man(a1-2)Man(a1-2)Man(a1-6)[Man(a1-3)]Man
# How it was run: as §1
# [24] = molecular target: Man(a1-2)Man(a1-3)[Man(a1-2)Man(a1-6)]Man
# How it was run: as §1
# [25] = molecular target: Man(a1-2)Man(a1-3)[Man(a1-3)[Man(a1-6)]Man(a1-6)]Man(b1-4)GlcNAc(b1-4)GlcNAc
# How it was run: as §1
# [26] = molecular target: Neu5Ac(a2-3)Gal(b1-3)GalNAc(b1-4)[Neu5Ac(a2-3)]Gal(b1-4)Glc
# How it was run: as §1
# [27] = molecular target: Neu5Ac(a2-3)Gal(b1-3)GlcNAc
# How it was run: as §1
# [28] = molecular target: Neu5Ac(a2-3)Gal(b1-4)GlcNAc
# How it was run: as §1
# [29] = molecular target: Neu5Ac(a2-8)Neu5Ac(a2-8)Neu5Ac(a2-3)[GalNAc(b1-4)]Gal(b1-4)Glc
# How it was run: as §1
# [30] = molecular target: Fuc(a1-2)Gal(b1-4)GlcNAc(b1-3)Gal(b1-4)GlcNAc
# How it was run: as §1
# [31] = molecular target: Fuc(a1-2)Gal(b1-4)[Fuc(a1-3)]GlcNAc
# How it was run: as §1
# [32] = molecular target: Fuc(a1-2)Gal(b1-4)[Fuc(a1-3)]GlcNAc(b1-3)Gal(b1-4)[Fuc(a1-3)]GlcNAc
# How it was run: as §1
# [33] = molecular target: Fuc(a1-2)[Gal(a1-3)]Gal(b1-4)[Fuc(a1-3)]GlcNAc
# How it was run: as §1
# [34] = molecular target: Fuc(a1-2)[GalNAc(a1-4)]Gal(b1-4)GlcNAc
# How it was run: as §1
# [35] = molecular target: Fuc(a1-3)[Gal(b1-4)]GlcNAc(b1-4)Gal(b1-4)[Fuc(a1-3)]GlcNAc
# How it was run: as §1
# Gal(a1-3)Gal = molecular target: Gal(a1-3)Gal
# How it was run: as §1
# [36] = molecular target: Gal(a1-3)Gal(b1-4)[Fuc(a1-3)]GlcNAc
# How it was run: as §1
# Gal(a1-4)Gal(b1-4)GlcNAc = molecular target: Gal(a1-4)Gal(b1-4)GlcNAc
# How it was run: as §1
# [37] = molecular target: Gal(b1-3)GlcNAc(b1-3)Gal(b1-3)GlcNAc
# How it was run: as §1
# [38] = molecular target: Gal(b1-3)[Fuc(a1-4)]GlcNAc(b1-3)Gal(b1-4)GlcNAc
# How it was run: as §1
# [39] = molecular target: Gal(b1-4)GlcNAc(b1-6)Gal(b1-4)GlcNAc(b1-6)GalNAc
# How it was run: as §1
# GalNAc(b1-3)GalNAc = molecular target: GalNAc(b1-3)GalNAc
# How it was run: as §1
# [40] = molecular target: GlcNAc(b1-3)[GlcNAc(b1-6)]Gal(b1-4)GlcNAc
# How it was run: as §1
# [41] = molecular target: Man(a1-2)Man(a1-2)Man(a1-3)Man
# How it was run: as §1
# Neu5Ac(a2-3)Gal = molecular target: Neu5Ac(a2-3)Gal
# How it was run: as §1
# [42] = molecular target: Neu5Ac(a2-3)Gal(b1-3)[Fuc(a1-4)]GlcNAc(b1-3)Gal(b1-4)[Fuc(a1-3)]GlcNAc
# How it was run: as §1
# [43] = molecular target: Neu5Ac(a2-3)Gal(b1-4)GlcNAc(b1-6)[Gal(b1-3)]GalNAc
# How it was run: as §1
# [44] = molecular target: Neu5Ac(a2-3)Gal(b1-4)[Fuc(a1-3)]GlcNAc
# How it was run: as §1
# [45] = molecular target: Neu5Ac(a2-8)Neu5Ac(a2-8)Neu5Ac(a2-3)Gal(b1-4)Glc
# How it was run: as §1
# [46] = molecular target: Neu5Gc(a2-6)Gal(b1-4)GlcNAc
# How it was run: as §1
binder,measurement,setting,value
"Siglec-H (Mus musculus), Q4QQK7 (protein) MLLSRLLPLLWVLKWASGNCFILPREVIGTYPSLTLELQSVTVQEGLCVLVPCHLIEYPMNRWSDAAFGYWFHEGENTHPDSLVATNKPYQLVQKEMQSRFHFSGDCSLDIRDAQKGDNGSYFFRLEKGGKTWNFCEERISVHVTDLTHSPNISIPQTLELGRPTNVMCSVPWACERGTPPIFSWMSAALISLGPTTTLSSVLTLTPRLQDHGTNLTCQVTFPGAGVTVQKTIQLNVTYNSQNSTAHVSGRVGPGKPRPLADVVQVAMGEAAIKFLLLGICFFFLSKRSHTKRVERPATHMDQAHAVMD",glycan array binding signal (z-score),Fuc(a1-2)Gal,-0.112
same,glycan array binding signal (z-score),[1],2.48
same,glycan array binding signal (z-score),[2],2.46
same,glycan array binding signal (z-score),[3],-0.271
same,glycan array binding signal (z-score),[4],-0.236
same,glycan array binding signal (z-score),Fuc(a1-4)GlcNAc,-0.188
same,glycan array binding signal (z-score),[5],-0.31
same,glycan array binding signal (z-score),[6],-0.348
same,glycan array binding signal (z-score),[7],6.24
same,glycan array binding signal (z-score),Gal3S(b1-4)GlcNAc6S,-0.224
same,glycan array binding signal (z-score),[8],2.4
same,glycan array binding signal (z-score),[9],1.02
same,glycan array binding signal (z-score),Neu5Ac(b1-6)GalNAc,0.697
same,glycan array binding signal (z-score),[10],-0.29
"NcCVNHO (Neurospora crassa), Q7S6U4 (protein) MSFHVTAEDARIEVRDNRTILFARLRREDGEWNDASYELDQIIGNNDGHFQWGGQNFTETAEDIRFHPKEGAAEQPILRARLRDCNGEFHDRDVNLTEIVENVNGEFQAKF",glycan array binding signal (z-score),Fuc(a1-2)Gal,-0.209
same,glycan array binding signal (z-score),[2],5.47
same,glycan array binding signal (z-score),[11],-0.185
same,glycan array binding signal (z-score),[12],-0.194
same,glycan array binding signal (z-score),[13],-0.185
same,glycan array binding signal (z-score),[14],-0.254
same,glycan array binding signal (z-score),Fuc(b1-3)GlcNAc,-0.209
same,glycan array binding signal (z-score),Gal(a1-3)GalNAc,-0.225
same,glycan array binding signal (z-score),[15],4.71
same,glycan array binding signal (z-score),[16],-0.264
same,glycan array binding signal (z-score),[17],4.11
same,glycan array binding signal (z-score),[7],-0.246
same,glycan array binding signal (z-score),[18],-0.228
same,glycan array binding signal (z-score),[19],-0.196
same,glycan array binding signal (z-score),Gal6S(b1-4)Glc6S,-0.209
same,glycan array binding signal (z-score),Gal6S(b1-4)GlcNAc6S,-0.172
same,glycan array binding signal (z-score),[20],-0.245
same,glycan array binding signal (z-score),[21],-0.297
same,glycan array binding signal (z-score),[22],8.87
same,glycan array binding signal (z-score),[23],4.66
same,glycan array binding signal (z-score),[24],4.86
same,glycan array binding signal (z-score),[25],0.23
same,glycan array binding signal (z-score),[26],-0.244
same,glycan array binding signal (z-score),[27],-0.217
same,glycan array binding signal (z-score),[28],-0.24
same,glycan array binding signal (z-score),[29],-0.24
"Mindin (Homo sapiens), Q9BUD6 (protein) MENPSPAAALGKALCALLLATLGAAGQPLGGESICSARALAKYSITFTGKWSQTAFPKQYPLFRPPAQWSSLLGAAHSSDYSMWRKNQYVSNGLRDFAERGEAWALMKEIEAAGEALQSVHEVFSAPAVPSGTGQTSAELEVQRRHSLVSFVVRIVPSPDWFVGVDSLDLCDGDRWREQAALDLYPYDAGTDSGFTFSSPNFATIPQDTVTEITSSSPSHPANSFYYPRLKALPPIARVTLVRLRQSPRAFIPPAPVLPSRDNEIVDSASVPETPLDCEVSLWSSWGLCGGHCGRLGTKSRTRYVRVQPANNGSPCPELEEEAECVPDNCV",glycan array binding signal (z-score),Fuc(a1-2)Gal,-0.273
same,glycan array binding signal (z-score),[30],-0.186
same,glycan array binding signal (z-score),[31],-0.185
same,glycan array binding signal (z-score),[32],0.005
same,glycan array binding signal (z-score),[33],-0.133
same,glycan array binding signal (z-score),[34],2.81
same,glycan array binding signal (z-score),[35],-0.142
same,glycan array binding signal (z-score),Gal(a1-3)Gal,-0.238
same,glycan array binding signal (z-score),[36],0.093
same,glycan array binding signal (z-score),Gal(a1-4)Gal(b1-4)GlcNAc,-0.141
same,glycan array binding signal (z-score),[37],-0.279
same,glycan array binding signal (z-score),[16],2.01
same,glycan array binding signal (z-score),[38],1.28
same,glycan array binding signal (z-score),[7],2.02
same,glycan array binding signal (z-score),[39],-0.238
same,glycan array binding signal (z-score),[18],1.34
same,glycan array binding signal (z-score),GalNAc(b1-3)GalNAc,-0.245
same,glycan array binding signal (z-score),[40],-0.324
same,glycan array binding signal (z-score),[41],-0.085
same,glycan array binding signal (z-score),Neu5Ac(a2-3)Gal,-0.347
same,glycan array binding signal (z-score),[42],0.188
same,glycan array binding signal (z-score),[43],-0.36
same,glycan array binding signal (z-score),[44],-0.257
same,glycan array binding signal (z-score),[45],-0.295
same,glycan array binding signal (z-score),[46],-0.363

# Source: the supplement of paper PMC8728848
